Laboratory results taken from PubChem BioAssay.
Some of the results follow. Active and inactive are the calls of the source. Rule as the data show it, unless noted: active = inhibition above about 30%; inactive = the rest.

Legend:
[1] = target: Nuclear receptor coactivator 3 (Homo sapiens) (UniProt Q9Y6Q9); experiment: NCOA3 GAL4-fusion reporter inhibition – cell-based, luminescence, quadruplicate, confirmation (AID 588792;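 active = mean inhibition over 43.08%, the solvent-only control mean plus 3 SD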;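 also: 0% = DMSO treated cells and 100% = gossypol at 36 µM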); conditions: HEK293 GAL4-SRC3 luciferase reporter, at 3.6 µM, active compounds read high
Sequence of Nuclear receptor coactivator 3 (Homo sapiens) (Q9Y6Q9 whole entry, looked up, the tested form may be a part): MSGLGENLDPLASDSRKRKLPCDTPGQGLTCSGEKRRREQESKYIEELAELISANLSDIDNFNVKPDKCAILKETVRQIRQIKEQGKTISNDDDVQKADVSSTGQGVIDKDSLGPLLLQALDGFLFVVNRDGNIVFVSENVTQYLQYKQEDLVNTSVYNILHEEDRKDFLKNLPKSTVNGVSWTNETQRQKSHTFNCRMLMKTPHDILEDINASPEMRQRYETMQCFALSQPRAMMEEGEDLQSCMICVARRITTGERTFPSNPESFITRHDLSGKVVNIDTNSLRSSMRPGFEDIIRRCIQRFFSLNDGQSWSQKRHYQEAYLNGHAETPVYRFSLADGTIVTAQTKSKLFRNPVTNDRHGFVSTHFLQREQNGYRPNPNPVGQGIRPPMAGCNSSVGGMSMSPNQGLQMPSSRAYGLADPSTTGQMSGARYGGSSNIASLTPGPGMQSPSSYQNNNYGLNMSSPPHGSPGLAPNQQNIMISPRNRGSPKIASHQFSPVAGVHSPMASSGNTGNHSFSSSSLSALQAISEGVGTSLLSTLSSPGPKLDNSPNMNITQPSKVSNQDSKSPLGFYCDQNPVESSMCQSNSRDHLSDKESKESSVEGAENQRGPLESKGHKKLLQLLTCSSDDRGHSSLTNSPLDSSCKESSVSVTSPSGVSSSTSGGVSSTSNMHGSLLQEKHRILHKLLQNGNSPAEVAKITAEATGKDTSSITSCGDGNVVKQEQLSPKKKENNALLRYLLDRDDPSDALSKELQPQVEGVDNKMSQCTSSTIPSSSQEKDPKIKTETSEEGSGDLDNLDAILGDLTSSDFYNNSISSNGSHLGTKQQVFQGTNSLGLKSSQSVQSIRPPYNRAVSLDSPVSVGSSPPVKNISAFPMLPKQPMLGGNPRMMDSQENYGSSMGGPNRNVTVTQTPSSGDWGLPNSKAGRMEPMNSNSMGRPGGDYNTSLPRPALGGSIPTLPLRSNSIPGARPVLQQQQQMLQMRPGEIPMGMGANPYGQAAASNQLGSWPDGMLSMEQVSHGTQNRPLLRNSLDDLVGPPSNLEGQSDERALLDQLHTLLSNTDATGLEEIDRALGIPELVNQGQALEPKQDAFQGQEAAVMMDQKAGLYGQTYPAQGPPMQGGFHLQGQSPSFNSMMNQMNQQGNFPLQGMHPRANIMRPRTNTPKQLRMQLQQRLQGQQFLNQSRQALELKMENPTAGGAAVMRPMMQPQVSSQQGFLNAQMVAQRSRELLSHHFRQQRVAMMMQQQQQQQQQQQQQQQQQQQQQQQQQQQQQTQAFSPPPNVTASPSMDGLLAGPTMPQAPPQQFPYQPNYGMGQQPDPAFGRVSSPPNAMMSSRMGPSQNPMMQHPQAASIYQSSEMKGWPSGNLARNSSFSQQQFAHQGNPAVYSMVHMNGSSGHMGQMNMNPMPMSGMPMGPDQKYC

[2] = system: transactivating tegument protein VP16 (Human herpesvirus 1), Gal4-VP16 luciferase reporter; experiment: repression of VP16-driven luciferase reporter – cell-based, luminescence, high throughput, counter-screen for SRC3 inhibitor project (AID 588794); conditions: mammalian cells, at 3.6 µM, active compounds read high
[3] = target: Nuclear receptor coactivator 1 (Homo sapiens) (UniProt Q15788); experiment: NCOA1 GAL4-fusion reporter inhibition – cell-based, luminescence, quadruplicate, confirmation (AID 588820;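 active = mean inhibition above 46.68%, the untreated control wells mean plus 3 SD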;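 also: 0% = DMSO wells and 100% = gossypol 36 µM treated wells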); conditions: HEK293 GAL4-SRC1 luciferase reporter, at 3.6 µM, active compounds read high
Sequence of Nuclear receptor coactivator 1 (Homo sapiens) (Q15788 whole entry, looked up, the tested form may be a part): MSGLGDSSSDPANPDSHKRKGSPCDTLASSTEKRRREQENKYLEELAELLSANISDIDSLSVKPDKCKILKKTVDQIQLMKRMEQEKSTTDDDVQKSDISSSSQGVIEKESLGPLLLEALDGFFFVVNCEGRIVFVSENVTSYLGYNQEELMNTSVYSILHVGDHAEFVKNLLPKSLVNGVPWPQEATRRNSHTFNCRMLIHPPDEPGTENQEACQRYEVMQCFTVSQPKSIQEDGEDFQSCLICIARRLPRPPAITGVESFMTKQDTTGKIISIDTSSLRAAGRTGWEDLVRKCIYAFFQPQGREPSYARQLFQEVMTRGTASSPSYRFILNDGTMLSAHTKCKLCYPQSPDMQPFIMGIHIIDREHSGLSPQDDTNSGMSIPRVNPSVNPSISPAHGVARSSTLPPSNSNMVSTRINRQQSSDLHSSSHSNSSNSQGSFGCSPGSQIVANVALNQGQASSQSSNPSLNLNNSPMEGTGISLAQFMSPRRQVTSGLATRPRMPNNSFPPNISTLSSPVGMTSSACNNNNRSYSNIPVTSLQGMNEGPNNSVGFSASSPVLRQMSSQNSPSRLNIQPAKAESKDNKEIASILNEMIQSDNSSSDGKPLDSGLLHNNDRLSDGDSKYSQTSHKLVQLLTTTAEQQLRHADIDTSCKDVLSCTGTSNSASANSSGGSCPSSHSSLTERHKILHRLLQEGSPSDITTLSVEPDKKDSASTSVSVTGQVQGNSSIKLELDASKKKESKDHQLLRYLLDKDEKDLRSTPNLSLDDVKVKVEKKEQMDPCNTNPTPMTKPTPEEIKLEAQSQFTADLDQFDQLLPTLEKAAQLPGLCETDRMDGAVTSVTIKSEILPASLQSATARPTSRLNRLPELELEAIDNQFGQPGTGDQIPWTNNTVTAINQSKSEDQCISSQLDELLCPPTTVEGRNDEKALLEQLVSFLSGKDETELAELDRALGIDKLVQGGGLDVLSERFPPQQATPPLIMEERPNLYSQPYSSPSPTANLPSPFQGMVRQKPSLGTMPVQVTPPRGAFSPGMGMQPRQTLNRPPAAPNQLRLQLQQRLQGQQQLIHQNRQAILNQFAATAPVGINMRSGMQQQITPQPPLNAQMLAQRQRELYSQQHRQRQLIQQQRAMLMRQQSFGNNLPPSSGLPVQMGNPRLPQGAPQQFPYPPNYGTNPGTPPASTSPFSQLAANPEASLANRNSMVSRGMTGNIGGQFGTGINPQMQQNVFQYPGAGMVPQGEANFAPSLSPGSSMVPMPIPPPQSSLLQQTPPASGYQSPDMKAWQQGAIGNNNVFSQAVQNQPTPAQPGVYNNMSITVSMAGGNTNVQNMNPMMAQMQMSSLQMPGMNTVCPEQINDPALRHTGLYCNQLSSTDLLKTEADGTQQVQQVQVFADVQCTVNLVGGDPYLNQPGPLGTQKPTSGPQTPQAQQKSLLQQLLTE

[4] = repression of VP16-driven luciferase reporter – cell-based, luminescence, high throughput, counter-screen for SRC1 inhibitor project (AID 588824; in the data active = inhibition above about 25%); conditions: cell-based VP16 transactivation luciferase luminescence; at 3.6 µM; active compounds read high
[5] = StAR promoter reporter inhibitors, counter-screen for LRH-1 inverse agonist project, cell-based, luminescence, high throughput (AID 651611; in the data active = inhibition above about 28%); conditions: StAR promoter luciferase reporter counterscreen, at 3.6 µM, active compounds read high
[6] = target: Nuclear receptor subfamily 5 group A member 2 (Homo sapiens) (UniProt O00482); experiment: NR5A2 activity suppression in reporter cells – cell-based, luminescence, confirmation (AID 651613; in the data active = inhibition above about 42%;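 also: HEK293T cells co-transfected with LRH-1 and StAR promoter luciferase reporter; 0% = vehicle wells and 100% = parental cells lacking receptor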); conditions: cell-based LRH-1 luciferase reporter, inverse agonism; at 3.6 µM; active compounds read high
Sequence of Nuclear receptor subfamily 5 group A member 2 (Homo sapiens) (O00482 whole entry, looked up): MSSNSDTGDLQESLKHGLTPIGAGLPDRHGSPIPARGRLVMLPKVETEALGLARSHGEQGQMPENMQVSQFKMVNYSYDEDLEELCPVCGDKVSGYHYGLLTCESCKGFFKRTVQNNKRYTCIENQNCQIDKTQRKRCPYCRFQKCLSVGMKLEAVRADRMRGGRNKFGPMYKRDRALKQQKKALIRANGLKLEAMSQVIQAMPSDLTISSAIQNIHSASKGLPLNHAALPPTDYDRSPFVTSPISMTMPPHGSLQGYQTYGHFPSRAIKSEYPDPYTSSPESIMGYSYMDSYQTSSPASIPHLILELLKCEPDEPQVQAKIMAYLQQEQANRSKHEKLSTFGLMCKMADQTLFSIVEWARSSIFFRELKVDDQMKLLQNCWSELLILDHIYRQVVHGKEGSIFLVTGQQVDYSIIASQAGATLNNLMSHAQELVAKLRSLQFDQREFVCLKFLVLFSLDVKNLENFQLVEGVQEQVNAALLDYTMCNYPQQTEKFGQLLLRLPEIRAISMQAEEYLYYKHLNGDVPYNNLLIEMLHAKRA

[7] = target: Steroidogenic factor 1 (Homo sapiens) (UniProt Q13285); experiment: inverse agonism at SF1 nuclear receptor – cell-based, luminescence, high throughput, counter-screen for LRH-1 inverse agonist project (AID 651614; in the data active = inhibition above about 44%;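 also: cells cotransfected with StAR promoter reporter and SF1 expression vector; 0% = vehicle on cells with receptor and 100% = vehicle on cells lacking receptor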); conditions: cell-based SF1 luciferase reporter, at 3.6 µM, active compounds read high
Sequence of Steroidogenic factor 1 (Homo sapiens) (Q13285 whole entry, looked up, the tested form may be a part): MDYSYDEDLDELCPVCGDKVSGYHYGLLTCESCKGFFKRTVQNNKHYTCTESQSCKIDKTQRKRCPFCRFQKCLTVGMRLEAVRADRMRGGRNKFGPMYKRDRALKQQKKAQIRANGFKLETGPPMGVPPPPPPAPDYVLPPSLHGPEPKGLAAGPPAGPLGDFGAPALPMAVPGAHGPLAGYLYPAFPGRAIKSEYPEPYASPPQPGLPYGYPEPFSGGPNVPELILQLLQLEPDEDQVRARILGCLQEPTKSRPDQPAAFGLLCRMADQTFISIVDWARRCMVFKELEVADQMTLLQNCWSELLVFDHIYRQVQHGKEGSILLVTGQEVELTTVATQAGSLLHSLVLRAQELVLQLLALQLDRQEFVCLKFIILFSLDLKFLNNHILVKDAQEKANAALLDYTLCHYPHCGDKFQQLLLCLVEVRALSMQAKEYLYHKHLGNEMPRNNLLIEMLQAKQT

[8] = compounds suppressing VP16-driven luciferase signal – cell-based, luminescence, high throughput, counter-screen for LRH-1 inverse agonist project (AID 651615; in the data active = inhibition above about 33%); conditions: Gal4-VP16 luciferase reporter cells, at 3.6 µM, active compounds read high
[9] = reduced OD of V66 E. coli with T4 gene 2 phage – absorbance, RecBCD inhibitor project, confirmation (AID 651982;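 active = mean inhibition over triplicates exceeding the hit threshold derived in the original primary screen, cut at about 11% in these data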); conditions: E. coli V66 + T4 2- phage, growth OD; at 11.9 µM; active compounds read high
[10] = bacterial growth inhibition – absorbance, high throughput, counter-screen for RecBCD inhibitor project (AID 651983; in the data active = inhibition above about 20%;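 also: E. coli strain V66 grown with compound alone and no phage infection; 0% = bacteria with DMSO vehicle only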); conditions: E. coli viability, absorbance (OD) growth; at 11.9 µM; active compounds read high
[11] = reduced optical density, T4-challenged addAB+ bacteria – absorbance, E. coli V3065, T4 phage, counter-screen for RecBCD inhibitor project, confirmation (AID 651984;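 active = mean inhibition above the solvent-only control wells' mean plus 3 SD, cut at about 22% in these data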;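 also: higher means less bacterial growth from phage killing when AddAB is blocked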); conditions: E. coli expressing H. pylori AddAB + T4 phage, OD growth; at 11.9 µM; active compounds read high; gene 2 mutant T4, recBCD-deleted host

Measured: inhibition

Cc1ccnc2c1ccc1c(C)ccnc12
active: [1] 86.2% | [2] 54.3% | [3] 73.3% | [4] 61.9% | [5] 88.8% | [6] 108% | [7] 87% | [8] 65.1%

CC[n+]1c(C=C2C=C(C)OC(C)=C2)sc2ccccc21
active: [2] 67.2% | [4] 71.5% | [5] 70.3% | [6] 108% | [7] 85% | [8] 92.9%
inactive: [1] 42.2% | [3] 40.9%

C[n+]1c(-c2ccccc2)cc2c(=Cc3ccccc3)c3ccccc3n21
inactive: [1] 39.3% | [3] 27.9%
active: [2] 70.3% | [4] 63.3% | [5] 54.9% | [6] 98.1% | [7] 87.2% | [8] 84.3%

O=C(Nc1ccc(S(=O)(=O)N2CCCC2)cc1)c1ccc(CN2CCc3ccccc3C2)cc1
inactive: [1] 28.1% | [3] 8.79%
active: [2] 56.4% | [4] 56.9% | [5] 51.4% | [6] 74.5% | [7] 75.2% | [8] 68.7%

N=c1ccn(CC(=O)c2ccc(-c3ccccc3)cc2)cc1
inactive: [1] 37% | [3] 26.1%
active: [2] 43.3% | [4] 57.5% | [5] 46.2% | [6] 92.8% | [7] 76.3% | [8] 76.5%

COc1cc(Cn2c3ccc(NC(=O)CCc4ccc(O)cc4)cc3c(=O)n2C)ccc1F
active: [2] 61.3% | [4] 56.6% | [5] 56% | [6] 70.8% | [7] 69.3% | [8] 71.1%
inactive: [1] 42.6% | [3] 31.5%

Cc1c(C)c2cccnc2c2ncccc12
active: [1] 88.2% | [2] 65.7% | [3] 72.8% | [4] 65.7% | [5] 89.9% | [6] 108% | [7] 91.9% | [8] 64.1%

COc1ccc(CCNC(=O)c2nnn(-c3ccc4c(c3)OCCO4)c2N)cc1OC
active: [5] 44.7%
inactive: [1] 31.7% | [2] 2.53% | [3] 13.1% | [4] -6.95% | [6] -26.3% | [7] 29% | [8] -16.9%

CCN(CC)c1ccc2nc3ccccc3[n+](CC)c2c1
inactive: [3] 40.5%
active: [1] 50.2% | [2] 54.2% | [4] 59.6% | [5] 69.4% | [6] 88.3% | [7] 80.2% | [8] 68.7%

CC[C@H]1CN2CCc3cc(OC)c(OC)cc3C2C[C@@H]1C[C@H]1NCCc2cc(OC)c(OC)cc21 (stereo partly specified)
active: [1] 97.5% | [2] 96% | [3] 91.5% | [4] 94.6% | [5] 95.7% | [6] 110% | [7] 98% | [8] 97.2%

CCCCCCCn1c2c(c(=N)c3c1CCC3)CCCC2
active: [1] 70.2% | [2] 81.8% | [3] 56.2% | [4] 83.4% | [5] 79.3% | [6] 110% | [7] 95.8% | [8] 98.2%

Nc1cc2c3c(cccc3c1)C(=O)N(CCN1CCCC1)C2=O
inactive: [1] 16.8% | [3] 38.9%
active: [2] 40.7% | [4] 46.9% | [5] 60.5% | [6] 66.6% | [7] 61.6% | [8] 69.9%

CCCC(=O)NC(c1ccccc1Cl)c1ccc2cccnc2c1O (stereo unspecified)
inactive: [3] 35.6%
active: [1] 55.3% | [2] 47.8% | [4] 53.4% | [5] 82.7% | [6] 99.2% | [7] 90.3% | [8] 83.2%

CCN(CC)c1ccc(C(NC(=O)C(C)C)c2ccc3cccnc3c2O)cc1 (stereo unspecified)
active: [1] 55.9% | [2] 56% | [3] 78.3% | [4] 66.5% | [5] 86.3% | [6] 103% | [7] 90% | [8] 84.9%

CCCCCCCCCn1ccc(=N)cc1
active: [1] 68.9% | [2] 84.2% | [3] 58.6% | [4] 85.2% | [5] 72.7% | [6] 102% | [7] 91.3% | [8] 85.9%

CCCCCCCCCCn1ccc(=N)cc1
active: [1] 70.1% | [2] 81.1% | [3] 51.3% | [4] 80.4% | [5] 69.4% | [6] 102% | [7] 90.2% | [8] 83.7%

Nc1nc(N)nc(-c2cc(O)ccc2O)n1
active: [1] 78.4% | [2] 53.5% | [3] 74.7% | [4] 43.7% | [5] 41.7% | [6] 45.4% | [7] 65.9% | [8] 57.1%

C=CCn1c(C)cc(C(=O)CN2C(=O)c3ccccc3S2(=O)=O)c1C
active: [1] 89.7% | [2] 74.1% | [3] 77.3% | [4] 72.7% | [5] 89% | [6] 91.1% | [7] 90.7% | [8] 83.8%

CCC1(OC(=O)CN(C)C)C(=O)OCc2c1cc1n(c2=O)Cc2cc3c(N)cccc3nc2-1 (stereo unspecified)
active: [1] 89.8% | [2] 65.3% | [3] 62.3% | [4] 54.6% | [5] 83.5% | [6] 103% | [7] 90.5% | [8] 68.1%

c1ccc(-c2cccc(-c3ccccn3)n2)nc1
active: [1] 75.8% | [2] 39.9% | [3] 56.6% | [4] 32% | [5] 82.3% | [6] 96.7% | [7] 71.8% | [8] 41.8%

CN(C)c1ncnc2c1nnn2C1OC(CO)C(O)C1O (stereo unspecified)
active: [1] 82.7% | [2] 81.1% | [4] 81% | [5] 91.3% | [6] 105% | [7] 93.5% | [8] 88.8%
inactive: [3] 29.6%

N=c1c2c(-c3ccccc3)c(-c3ccccc3)n(Cc3ccccc3)c2ncn1CCO
inactive: [1] 26.6% | [3] 39.8%
active: [2] 61% | [4] 57.8% | [5] 57.2% | [6] 71.5% | [7] 73.1% | [8] 77.4%

CC(C)=CC(O)C/C(C)=C/COc1ccc2ccc(=O)oc2c1 (stereo unspecified)
active: [2] 38.5% | [4] 40.6%
inactive: [1] 17.4% | [3] 0.43% | [5] -4.64% | [6] 31.5% | [7] 29.2% | [8] -10.8%

CCc1nc(N)nc(N)c1-c1ccc(N(C)Cc2ccccc2)c([N+](=O)[O-])c1
active: [1] 63.5% | [2] 54.7% | [3] 69.4% | [4] 60.4% | [5] 71.8% | [6] 69.6% | [7] 65.9% | [8] 64.1%

Cc1ccc(O)c(N=Nc2nccs2)c1
inactive: [3] 36%
active: [1] 65.3% | [2] 57% | [4] 55.5% | [5] 79.3% | [6] 97.6% | [7] 78.5% | [8] 62.3%

COc1ccc(-c2c[n+]3c(n2-c2ccc(C)cc2)CCCCC3)cc1
active: [2] 60.1% | [4] 60.2% | [5] 53% | [6] 105% | [7] 82% | [8] 73.7%
inactive: [1] 36.5% | [3] 32.6%

CN(C(=O)OC(C)(C)C)c1ccc(-c2nc3ccccc3s2)cc1
active: [1] 87.1% | [2] 84.5% | [3] 78.8% | [4] 76.6% | [5] 75.6% | [6] 80.9% | [7] 77.3% | [8] 78.5%

O=C(NN=Cc1ccccc1O)NN=Cc1ccccc1O
active: [1] 48.5% | [2] 80% | [4] 77.1% | [5] 69.9% | [6] 97.3% | [7] 86.7% | [8] 81.8%
inactive: [3] 24.6% | [9] 1.25% | [10] 2.69% | [11] 6.88%

Cc1sc(NC(=O)/C=C/c2ccc3c(c2)OCO3)nc1-c1ccccc1
active: [2] 59.1% | [4] 57.7% | [5] 42.9% | [6] 74.9% | [7] 74.1% | [8] 70.9%
inactive: [1] 24.4% | [3] 32.1%

CN(C)c1ccc(C=c2c3ccccc3n3c2c2c([n+]3C)CCCC2)cc1
active: [1] 75.3% | [2] 81.7% | [3] 55.7% | [4] 81.8% | [5] 79% | [6] 110% | [7] 94.3% | [8] 94.7%

NC1=C(Br)C(=O)c2ncccc2C1=O
active: [1] 72.1% | [2] 60.8% | [3] 49.1% | [4] 54.8% | [5] 70.9% | [6] 92.9% | [7] 84.3% | [8] 79.3%

COc1cc(C2c3cc4c(cc3C(OC3OC5COC(c6cccs6)OC5C(O)C3O)C3COC(=O)C23)OCO4)cc(OC)c1O (stereo unspecified)
inactive: [2] -8.11% | [3] 26% | [4] -26.7% | [8] -36.1%
active: [1] 72.2% | [5] 73.9% | [6] 82.6% | [7] 54.5%

CN(C)CCNc1ccc(CO)c2oc3ccc(O)cc3c(=O)c12
active: [2] 31% | [4] 33.1% | [5] 47.7% | [6] 53.7% | [7] 53.1% | [8] 48.4%
inactive: [1] 4.57% | [3] 33%

NC(=Nc1nc(-c2ccccn2)cc2ccccc12)c1ccccn1
active: [1] 79% | [2] 47.7% | [3] 65.6% | [4] 28.4% | [5] 91.8% | [6] 107% | [7] 88.8% | [8] 59.3%

CCCCCCn1c2c(c(=N)c3c1CCC3)CCC2
active: [1] 61.3% | [2] 76.9% | [3] 55.4% | [4] 76.4% | [5] 68.7% | [6] 110% | [7] 91.7% | [8] 93.6%

CCN1/C(=C/c2ccc3cc(C)ccc3[n+]2CC)Sc2ccccc21
active: [1] 57% | [2] 78.5% | [4] 80.2% | [5] 72.2% | [6] 105% | [7] 92.3% | [8] 82.7%
inactive: [3] 45%
